Bioassay records as filed in PubChem.
Hits are enriched below; roughly 12% of the tested compounds scored in any of these assays.
Sfp inh = Sfp phosphopantetheinyl transferase inhibition; Potency, µM, for the others: largest response in the series, negative = inhibition, most hits filed as inhibitors; actives 3.5% (n = 310,000); Biochemical Sfp PPTase activity, qHTS; AID 1490; Q9F4F7;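 note: the enzyme is Sfp with the accession as filed and its product quenches rhodamine fluorescence; 0% = enzyme reaction without inhibitor and -100% = no enzyme wells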
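Fluorescence-quenching assay with 15 nM Sfp, 5 uM rhodamine-CoA and 12.5 uM BHQ-2-labelled ybbR peptide in pH 7.6 Hepes/MgCl2 buffer. Enzyme was pre-incubated with compound for 15 min at room temperature. Rate was taken from the 30-min fluorescence change (525/598 nm).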
G9a block = inhibitors of human histone lysine methyltransferase G9a; Q96KQ7; G9a H3K9 monomethylation, AlphaScreen, 2 h; Potency, µM (series often up to 102 µM), for the others: top-dose activity, negative = inhibition, most hits filed as inhibitors; actives 8.8% (n = 350,000); note: % is set by controls: 0 for no effect and ±100 for the full control effect; nearly all actives have a fitted effect of over 75% in size
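AlphaScreen read-out: biotin-H3K9 peptide (500 nM) methylation by 20 nM enzyme with 20 uM SAM, 2 h at room temperature after 15 min compound preincubation; anti-monomethyl H3K9 antibody plus donor/acceptor beads, 10 min dark.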
HP1b binding inh = HP1-beta chromodomain-methylated histone interaction inhibition | P83916 | AlphaScreen HP1-beta / biotin-H3K9me3 peptide binding | Potency, µM (series often up to 114 µM), for the others: at the top dose activity change, negative = inhibition, hits mostly inhibitors | actives 0.56% (n = 390,000); note: nearly all actives have a fitted effect of over 70% in size
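Compound inhibition of the preformed complex between 50 nM HP1-beta and 50 nM biotinylated H3K9me3 peptide was read by AlphaScreen. Buffer was PBS pH 7.4 with 0.01% Tween-20. Incubations ran 30 min at room temperature, with 10 ug/mL donor/acceptor beads.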
L3MBTL1 block = L3MBTL1 (human) inhibition. actives 0.66% (n = 230,000). Potency, µM (top dose mostly 57.1 µM), for the others: top-dose activity, negative = inhibition, actives largely listed as inhibitors. AlphaScreen L3MBTL1–H3K9me1 peptide binding; note: % is set by controls: 0 for no effect and ±100 for the full control effect; nearly all actives have a fitted effect of over 60% in size
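Read-out is AlphaScreen signal from streptavidin donor and nickel chelate acceptor beads (10 ug/mL final each) bridging L3MBTL1 (50 nM) and biotinylated K9-monomethylated H3(1-15) peptide (75 nM), after 30 min compound exposure at room temperature.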
JMJD2A Tudor inh = inhibitors of human JMJD2A Tudor domain; O75164; AlphaScreen JMJD2A-Tudor / H3K4me3 peptide binding; Potency, µM (top dose mostly 114 µM), inactives show top-dose activity change, negative = inhibition, most hits filed as inhibitors; actives 4.4% (n = 390,000); AID 504339; note: % is set by controls: 0 for no effect and ±100 for the full control effect; nearly all actives have a fitted effect of over 50% in size
BAZ2B inh = inhibitors of human BAZ2B bromodomain; actives 4.4% (n = 360,000); AlphaScreen BAZ2B-H3K14Ac peptide displacement; Potency, µM (titrated, usually from 114 µM), inactives show at the top dose activity change, negative = inhibition, actives largely listed as inhibitors; AID 504333; note: % is set by controls: 0 for no effect and ±100 for the full control effect; nearly all actives have a fitted effect of over 60% in size
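Inhibition is scored as reduced AlphaScreen emission. The BAZ2B/b-H3(5-23)K14Ac complex (50 nM each) in PBS pH 7.4, 0.01% Tween-20 meets compound (up to 110 uM) for 30 min at RT before bead addition.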
Active calls of the source: *; ? = inconclusive; / = no result given; [ ] = another dose, or the depositor's remark. Calls come from the whole dose curve; as a rule, active = well fitted curve in the direction sought with a large enough effect; inconclusive = small, poorly fitted or top-dose-only effect, or another doubt; inactive = no such curve, though single readings can be large; an effect the other way counts as inactive or inconclusive. Potency is the fitted concentration of half-maximal effect.

SMILES | Sfp inh | G9a block | HP1b binding inh | L3MBTL1 block | JMJD2A Tudor inh | BAZ2B inh
CCn1c(-c2c(Cl)c(C)nn2C)n[nH]c1=S | -13% | 11µM* | -2% | 1% | 20µM* | -5%
COC(=O)c1nnc(-c2ccccc2)c(-c2ccccc2)n1 | -16% | 32µM* | 5% | 1% | -19% | -1%
COc1ccc(COC(=O)N/N=C2/C[C@@H](O)[C@@H](O)[C@@H]3[C@@H]4C(=O)N(C5CCCCC5)C(=O)[C@H]4CC[C@H]23)cc1 | -1% | / | / | / | / | /
CC(/C=C/c1ccco1)=N/NC(=O)c1ccc(C)nc1 | -7% | -20% | 9% | / | -23% | -16%
COc1cc(OC)c(NS(=O)(=O)c2coc(C(N)=O)c2)cc1Cl | -4% | 71µM* | 36% | / | -30% | -6%
CC(C)[C@H](N)C(=O)N1CCC(C(=O)N[C@@H](Cc2ccccc2)C(=O)NCc2ccc(F)cc2)CC1 | 16% | -18% | 33% | / | 9% | -13%
CCOc1ccc(S(=O)(=O)N2CCN(C(=O)c3cc(-c4ccccc4)nn3-c3ccccc3)CC2)cc1 | / | 40µM* | 11% | 3% | -25% | -6%
CC1=NOC(=O)/C1=C\c1ccc(-c2ccccc2Br)o1 | 56µM* | 7.1µM* | ? | / | 20µM* | 25µM*
CC1=CC(C)[C@@H]2COC(c3ccc(O)cc3)[C@H]1C2C (stereo not given in full) | 7% | 8%[2.33 µM] | 10% | / | -25% | -13%
COc1ccc(S(=O)(=O)Nc2cccc(-c3ccc(N4CCCC4)nn3)c2)c(OC)c1 | / | 7.9µM* | -35%[57 µM] | / | -30% | -10%
CCOc1ccc(NC(=O)C2Cc3ccccc3N2C(=O)c2ccccc2)cc1 (stereo not given) | / | ? | 57% | / | -3% | -3%
COc1ccc2[nH]cc(CCNc3ccnc(-c4ccccc4C)n3)c2c1 | -29% | 3%[0.501 µM] | / | / | / | /
CN(c1ccc(F)cc1)S(=O)(=O)c1ccc(Cl)c(C(=O)NC2(C)CCS(=O)(=O)C2)c1 (stereo not given) | / | 6%[12.7 µM] | 37% | 1% | -12% | 7%
CC(C)C1NC2(C(=O)c3ccccc3C2=O)C2C(=O)N(c3ccc(F)cc3)C(=O)C12 (stereo not given) | 25µM* | ? | -38% | 4% | ? | ?
COc1ccc2sc(/C=C/c3ccccc3O)[n+](C)c2c1 | 56µM* | 45µM* | 0% | -11% | ? | ?
CN1CCN(C(=O)NC2CCCCC2)CC1 | -17% | 8.9µM* | ? | -27% | 8.9µM* | 50µM*
CSc1ncccc1C(=O)Nc1ccccc1N1CCOCC1 | / | / | 6% | 7% | -11% | /
Cc1[nH]c(=S)[nH]c(=O)c1Cc1c(O)ccc2ccccc12 | / | / | 21% | / | -18% | /
O=[N+]([O-])c1ccc(Sc2n[nH]c(-c3ccncc3)n2)nc1 | ? | 45µM* | 36% | / | -9% | -1%
CC(C(=O)N1CCCC1)N(c1ccccc1)S(C)(=O)=O (stereo not given) | 11% | -11% | / | 1% | / | ?
C/C=C/c1ccc(OCCCCNCc2ccco2)c(OC)c1 | -24% | 11µM* | ? | -1% | 22µM* | 40µM*
COc1ccc(/C=C2\C(=O)NC(=S)N2C(=O)c2ccc(C)cc2)cc1 | ? | ? | -24% | -14% | 56µM* | 50µM*
O=C1NC(=S)N/C1=C\c1ccc(N2CCOCC2)cc1 | 9% | ? | 0% | 25% | 20µM* | -9%
CCOc1ccc(OCCC(=O)NNC(=O)c2nn(C)c(=O)c3ccccc23)cc1 | 0% | ? | 4% | / | ? | 71µM*
CN(C)c1ccc(NC(=S)c2ccc3ccccc3n2)cc1 | 7.1µM* | 2µM* | 41% | / | -12% | 2.5µM*
SMILES | Sfp inh | G9a block | HP1b binding inh | L3MBTL1 block | JMJD2A Tudor inh | BAZ2B inh
CCN(CC)S(=O)(=O)c1cccc(C(=O)N/N=C/c2cc(OC)c(O)c(OC)c2)c1 | -9% | 10µM* | 15% | -3% | -20% | 1%
C/C(=N\Nc1nc2ccccc2[nH]1)c1ccc2c(c1)OCCO2 | -14% | ? | ? | / | 50µM* | 32µM*
CCCCN(C(=O)c1ccc(Cl)c([N+](=O)[O-])c1)c1c(N)n(CCC)c(=O)[nH]c1=O | 8% | 3% | 24% | / | 10% | 0%
N#CC1(NC(=O)CSc2nnc(-c3ccccc3F)o2)CCCCC1 | / | 40µM* | -21% | -5% | -9% | -1%
Cc1cccc(NC(=O)CSCC(=O)Nc2cc(Cl)ccc2N2CCN(C)CC2)c1 | 6% | 79µM* | 31% | / | -15% | -14%
COC(=O)C1=C(C(=O)OC)[C@@H]2N(C)c3ccc(OC)cc3[C@@]23C[C@@H](C(=O)OC)N(C(=O)c2ccc(Br)cc2)C3=N1 | 9% | ? | -23% | / | 13µM* | 20µM*
CNC(=O)NC(=O)COc1ccc2oc3c(c2c1)CCCC3 | 29% | 10% | 10% | / | -18% | 1%
CCCCN(C(=O)CSc1nnc(-c2ccccc2)n1C)c1c(N)n(Cc2ccccc2)c(=O)[nH]c1=O | 15% | 10µM* | 20% | 7% | -12% | 1%
COc1cc(N2CCCC2)c(OC)cc1/C=C(/C#N)c1ccc(F)cc1 | ? | 1.6µM* | 40µM* | ? | 32µM* | 16µM*
COc1cc(-c2cc(C(=O)Nc3cccc(S(=O)(=O)N(C)C)c3)c3ccccc3n2)cc(OC)c1OC | 14% | 1% | 16% | / | -4% | 1%
COc1cccc(Nc2nc3cc(C)ccc3nc2NS(=O)(=O)c2ccc(Cl)cc2)c1 | / | 5%[59 µM] | 37% | / | -5% | 12%
O=C(c1ccc(Cl)cc1)N1CCN(c2ncccn2)CC1 | 17% | 25% | 28% | / | -19% | -7%
